Results reported in PubChem BioAssay (NCI).
Compounds without any hit were thinned out: in the full panel of roughly 79,000, 15% have a hit. Calls of active or inactive are those of the source. No stated cut-off is given here; in the data, active means growth inhibition above about 70%; inactive means the rest.

Key:
[1] = NCI Yeast Anticancer Drug Screen. Data for the rad50 strain (AID 155);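 further: 0% = growth of vehicle-only cultures of the same strain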; settings: S. cerevisiae rad50 strain growth inhibition, hits give high values
How it was run: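 A DNA repair-deficient yeast mutant serves as the test organism; compound-induced growth inhibition is calculated against vehicle-treated cells.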

[2] = NCI Yeast Anticancer Drug Screen. Data for the mec2-1 strain (AID 157); settings: S. cerevisiae mec2-1 strain, hits give high values
How it was run: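 Growth inhibition is read against vehicle-treated controls after compound exposure of the mec2-1 yeast strain, which is defective in DNA damage repair or cell cycle control.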

[3] = NCI Yeast Anticancer Drug Screen. Data for the sgs1 mgt1 strain (AID 161);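 further: 0% = growth of cultures given vehicle only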; settings: S. cerevisiae sgs1 mgt1 strain, hits give high values
How it was run: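 Yeast cells carrying a defined DNA-repair defect were exposed to test compounds. Growth inhibition was measured relative to vehicle-treated controls.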

[4] = NCI Yeast Anticancer Drug Screen. Data for the cln2 rad14 strain (AID 165);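 further: 0% = growth equal to vehicle treated cultures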; settings: S. cerevisiae cln2 rad14 strain, hits give high values
How it was run: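 Growth inhibition, relative to vehicle-treated controls, is the read-out. The test organism is a yeast strain with defined genetic alterations, cln2 rad14.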

[5] = NCI Yeast Anticancer Drug Screen. Data for the bub3 strain (AID 167); settings: S. cerevisiae bub3 mutant strain, hits give high values
How it was run: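 Inhibition values come from growth of compound-treated mutant yeast normalised to vehicle-treated controls.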

[6] = NCI Yeast Anticancer Drug Screen. Data for the mlh1 rad18 strain (AID 175); settings: S. cerevisiae mlh1 rad18 strain growth inhibition, hits give high values
How it was run: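 Cells of a genetically altered yeast strain, deficient in DNA damage repair, were treated with compound. Their growth was then compared with that of vehicle-treated cultures to give inhibition.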

[7] = at 5.0 µM (retest, dose inferred, filed as 0.5)
[8] = at 50.0 µM (retest, dose inferred, filed as 5.0)

Measured: growth inhibition

CNc1ccc(N)cc1
inactive: [1]; [7] 6% | [1]; [8] -9% | [1]; at 50.0 µM -15.1% | [2]; [7] -2% | [2]; [8] -5% | [2]; at 50.0 µM 21.6% | [3]; [7] -8% | [3]; [8] -2% | [3]; at 50.0 µM -3.85% | [4]; [7] 5% | [4]; [8] 1% | [4]; at 50.0 µM 26.4% | [5]; [7] 9% | [5]; [8] 8% | [5]; at 50.0 µM 7.1% | [6]; [7] 0% | [6]; [8] -5% | [6]; at 50.0 µM -15.2%

O=c1cccccc1O
inactive: [1]; [7] 14% | [2]; [7] 4% | [3]; [7] 8% | [4]; [7] 16% | [4]; [8] 62% | [5]; [7] 26% | [6]; [7] 13%
active: [1]; [8] 97% | [1]; at 50.0 µM 90.4% | [2]; [8] 100% | [2]; at 50.0 µM 91.7% | [3]; [8] 99% | [3]; at 50.0 µM 93.3% | [4]; at 50.0 µM 85.7% | [5]; [8] 97% | [5]; at 50.0 µM 91.5% | [6]; [8] 98% | [6]; at 50.0 µM 81.1%

COc1cc(NS(C)(=O)=O)ccc1Nc1c2ccccc2nc2ccccc12
active: [1]; [8] 85% | [1]; at 50.0 µM 83.5%
inactive: [1]; [7] 67% | [2]; [7] -5% | [2]; [8] 57% | [2]; at 50.0 µM 42.5% | [3]; [7] 9% | [3]; [8] 44% | [3]; at 50.0 µM 37.2% | [4]; [7] 15% | [4]; [8] 32% | [4]; at 50.0 µM 20.8% | [5]; [7] 14% | [5]; [8] 24% | [5]; at 50.0 µM 11.1% | [6]; [7] 9% | [6]; [8] 38% | [6]; at 50.0 µM 32.9%

CSC(=S)N/N=C(\C)c1nccnc1C
inactive: [1]; [7] 5% | [2]; [7] 7% | [3]; [7] 3% | [4]; [7] -10% | [5]; [7] 21% | [6]; [7] 5%
active: [1]; [8] 98% | [1]; at 50.0 µM 98.7% | [2]; [8] 99% | [2]; at 50.0 µM 98.9% | [3]; [8] 98% | [3]; at 50.0 µM 98.7% | [4]; [8] 97% | [4]; at 50.0 µM 98% | [5]; [8] 98% | [5]; at 50.0 µM 99% | [6]; [8] 98% | [6]; at 50.0 µM 98.9%

CC(=O)c1ccc(Br)cc1NC1=CC(=O)c2ncccc2C1=O
active: [1]; [7] 95% | [1]; [8] 95% | [1]; at 50.0 µM 86.7% | [2]; [7] 88% | [2]; [8] 94% | [2]; at 50.0 µM 91.2% | [3]; [7] 81% | [3]; [8] 96% | [3]; at 50.0 µM 88.8% | [4]; [7] 77% | [4]; [8] 90% | [4]; at 50.0 µM 88.3% | [5]; [7] 83% | [5]; [8] 95% | [5]; at 50.0 µM 89.7% | [6]; [7] 87% | [6]; [8] 95% | [6]; at 50.0 µM 87.3%

CCCCC(CCc1ccccc1)(C(=O)O)c1ccccc1 (stereo not given)
active: [1]; [7] 88% | [1]; [8] 99% | [1]; at 50.0 µM 99.4% | [2]; [7] 87% | [2]; [8] 99% | [2]; at 50.0 µM 99.5% | [3]; [8] 99% | [3]; at 50.0 µM 99.7% | [4]; [7] 88% | [4]; [8] 99% | [4]; at 50.0 µM 99% | [5]; [7] 72% | [5]; [8] 99% | [5]; at 50.0 µM 99.5% | [6]; [7] 92% | [6]; [8] 99% | [6]; at 50.0 µM 99.4%
inactive: [3]; [7] 68%

O=C(c1ccc([N+](=O)[O-])cc1)N1CCCSC1=S
inactive: [1]; [7] 19% | [1]; [8] 27% | [1]; at 50.0 µM 26.8% | [2]; [7] -7% | [2]; [8] 12% | [2]; at 50.0 µM 22.2% | [3]; [7] 10% | [3]; [8] 21% | [3]; at 50.0 µM 31.6% | [4]; [7] 21% | [4]; [8] 27% | [4]; at 50.0 µM 27.2% | [5]; [7] 6% | [5]; [8] 11% | [5]; at 50.0 µM 16% | [6]; [7] 11% | [6]; [8] 31% | [6]; at 50.0 µM 60.5%

C/C(=N\NC(=S)N1CCN(c2ccccn2)CC1)c1ccccn1
active: [1]; [8] 99% | [1]; at 50.0 µM 87.7% | [2]; [8] 100% | [2]; at 50.0 µM 90.2% | [3]; [8] 99% | [3]; at 50.0 µM 89.8% | [4]; [8] 98% | [4]; at 50.0 µM 83.2% | [5]; [8] 100% | [5]; at 50.0 µM 90.1% | [6]; [8] 99% | [6]; at 50.0 µM 88.3%
inactive: [1]; [7] 46% | [2]; [7] 35% | [3]; [7] 35% | [4]; [7] 21% | [5]; [7] 63% | [6]; [7] 58%

COc1ccc(/C=C(\C#N)c2ccccc2)cc1OC
inactive: [1]; [7] 0% | [1]; [8] 55% | [2]; [7] -18% | [2]; [8] 29% | [3]; [7] 1% | [3]; [8] 53% | [4]; [7] 30% | [4]; [8] 34% | [4]; at 50.0 µM 54.5% | [5]; [7] 5% | [5]; [8] 66% | [6]; [7] -6% | [6]; [8] 64%
active: [1]; at 50.0 µM 86.6% | [2]; at 50.0 µM 87.3% | [3]; at 50.0 µM 88.5% | [5]; at 50.0 µM 84.4% | [6]; at 50.0 µM 90.2%

CC(=O)c1c2c(cc3c1CC1(C3)Cc3ccc4c(c3C1=O)CCC4)CCC2 (stereo not given)
inactive: [1]; [7] 3% | [1]; [8] 1% | [1]; at 50.0 µM -0.85% | [2]; [7] 7% | [2]; [8] 5% | [2]; at 50.0 µM 17.2% | [3]; [7] 18% | [3]; [8] 7% | [3]; at 50.0 µM 5.75% | [4]; [7] 15% | [4]; [8] 16% | [4]; at 50.0 µM 6.8% | [5]; [7] 12% | [5]; [8] 39% | [5]; at 50.0 µM 55.2% | [6]; [7] 7% | [6]; [8] 6% | [6]; at 50.0 µM 36.4%
